Source: PubChem BioAssay
This is a sample that favours compounds with a hit; in the whole collection about 2.7% have one here.
KDM5B inh – inhibitors of human KDM5B histone demethylase; Q9UGL1; KDM5B demethylase, FDH-coupled NADH fluorescence (FDH is formaldehyde dehydrogenase); Potency, µM (doses to about 57.7 µM), actives largely listed as inhibitors; hit rate 2.6% among 220,000; AID 1347165; note: potency is the fitted concentration of half-maximal effect; 0% is about no effect; nearly all actives have a fitted effect of over 70% in size
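Measured: NADH fluorescence change, 30 min, RT. System: KDM5BΔAP 200 nM final, H3K4me3 peptide, α-KG, Fe(II), ascorbate, NAD⁺ plus FDH, pH 7.5 HEPES. Compounds: titrated, 10 min pre-incubation with enzyme.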
IP6K1 inh – blocks human inositol hexakisphosphate kinase 1; Q92551; IP6K1 kinase, ADP-Glo luminescence, 2 h; stronger effect = lower value; activity change, % (series mostly up to about 58 µM); hit rate 0.81% among 140,000; in the data active = activity change below about -25%; note: % is set by controls: 0 for no effect and ±100 for the full control effect
Target sequence (Q92551 whole entry, looked up): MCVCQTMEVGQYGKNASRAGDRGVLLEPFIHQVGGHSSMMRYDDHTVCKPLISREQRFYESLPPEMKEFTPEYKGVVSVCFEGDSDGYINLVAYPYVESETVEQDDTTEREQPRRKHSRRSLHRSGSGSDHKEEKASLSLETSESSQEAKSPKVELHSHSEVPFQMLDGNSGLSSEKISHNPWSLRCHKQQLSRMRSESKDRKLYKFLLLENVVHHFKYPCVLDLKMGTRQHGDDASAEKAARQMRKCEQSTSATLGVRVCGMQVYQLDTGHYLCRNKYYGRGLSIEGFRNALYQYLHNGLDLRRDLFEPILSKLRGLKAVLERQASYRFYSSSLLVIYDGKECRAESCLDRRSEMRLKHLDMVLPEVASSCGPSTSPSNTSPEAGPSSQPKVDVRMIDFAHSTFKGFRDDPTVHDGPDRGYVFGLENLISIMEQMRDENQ
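ADP-Glo luminescence measures ADP made by human IP6K1 during a 2 h RT reaction with ATP/IP6 (mix at 1.3 mM/130 uM); top library doses 57.5 and 19.1 uM final.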
IP6K1 inh cnf – confirmation of human IP6K1 inhibitors; hit rate 13% among 1,200; shares compounds with IP6K1 inh; recombinant IP6K1 kinase, ADP-Glo luminescence, 2 h; Potency, µM (titrated, usually from 49 µM), for inactives: top-dose activity change, negative = inhibition, hits mostly inhibitors; note: potency is the fitted concentration of half-maximal effect; % is set by controls: 0 for no effect and ±100 for the full control effect; nearly all actives have a fitted effect of over 65% in size
Numbers without * were called inactive; i = inactive; ? = inconclusive; · = not tested or not shown; [ ] = remark or other dose. Unless noted, calls come from the whole dose curve; as a rule, active = well fitted inhibition curve with a large enough effect; inconclusive = small, poorly fitted or top-dose-only effect; inactive = no such curve, though single readings can be large or run the other way.

SMILES	KDM5B inh	IP6K1 inh	IP6K1 inh cnf
COc1ccccc1-c1ccc2c(C(=O)N3CCC(Cc4ccccc4)CC3)nn(C)c2n1	·	-3	·
COc1ccc(-c2ccc(C(=O)N3CCCCC3)cc2)nn1	·	-51*	?
COc1ccccc1-c1ccnc(N[C@H]2CO[C@H]3[C@@H]2OC[C@@H]3NC(=O)CCC(=O)O)n1	?	-4	·
CCS(=O)(=O)N1CC(CC#N)(n2cc(-c3ncnc4[nH]ccc34)cn2)C1	·	-4	-2%
COc1cncc(Nc2cnc3ccc(-c4ccccc4)nn23)c1	?	-36*	?
Cc1ccc(CN2CCc3nc(N4CCN(c5ncccn5)CC4)ncc3C2)cc1	?	-15	·
COC(=O)[C@@H]1Cc2c([nH]c3ccccc23)[C@H]2C[C@@H](NCc3cccnc3)C[C@@H](c3ccc(F)cc3)N21	?	-7	·
Cn1c(CO[C@H]2CN(Cc3ccc4c(c3)OCCO4)C[C@H]2F)nc2ccccc21	i	3	·
COCCn1cnc2ccc(OCC3CC3)nc2c1=O	i	7	·
C[C@@H](NC(=O)NC(C)(C)C)c1onc(-c2ccc(F)cc2)c1C(=O)O	i	19	·
Cc1ccc(C(=O)Nc2cc(NC(=O)c3ccc(C)c(C)c3)cc(C(=O)O)c2)cc1C	i	·	·
CCC1(c2ccc(NC(=O)c3ccc4c(c3)OCO4)cc2)CCC(=O)NC1=O (stereo not given)	i	·	·
O=c1cc(-c2ccccn2)oc2c(Nc3cccnc3)nccc12	?	-19	·
O=C(Cn1cc(S(=O)(=O)Cc2cccc(Cl)c2)c2ccccc21)Nc1ccc(F)c(Cl)c1	i	-37*	0%
COc1cc(C(=O)NCc2nc3ccccc3n2C)cc(OC)c1OC	i	·	·
CN(Cc1cccnc1)c1ccc2ncc(Nc3cc(F)cc(N4CCOCC4)c3)n2n1	?	-5	·
NC(=O)c1cc(-c2ccccc2F)cc2c1OCCN2Cc1cccnc1	35µM*	-25*	?
COc1ccc(CN2CCN(S(=O)(=O)c3ccccc3)CC2)c(OC)c1	?	-49*	-3%
N#Cc1c(N)n[nH]c1CCCNC(=O)NC(c1ccccc1)C1CC1 (stereo not given)	i	·	·
Fc1cc(-c2cccc3ncc(-c4cnn(C5CCNCC5)c4)nc23)cc(F)c1CN1CCOCC1	·	12	-4%
Cc1ccc([S+](=O)([O-])NCCNC(=O)c2cccc(-c3ccsc3)c2)cc1	·	-3	·
CCNc1nc2c(s1)C(c1cccc(F)c1)CC(=O)N2 (stereo not given)	25µM*	-71*	16µM*
CC(=O)N1CCCC(c2nn(-c3ccccn3)c(=O)[nH]2)C1 (stereo not given)	·	-25*	5%
O=C(NCc1ccccc1)C1CCc2nnc(C3CC3)n21 (stereo not given)	·	11	·
CCC(=O)N1CCc2cc(Br)cc(S(=O)(=O)CCC(=O)N3CCN(c4ccccc4OC)CC3)c21	i	-27*	-6%
SMILES	KDM5B inh	IP6K1 inh	IP6K1 inh cnf
COc1cccc(NC(=O)N2CCCC3(C2)Nc2cccnc2NC3=NC2CCCC2)c1 (stereo not given)	?	0	·
CCCNC(=O)N1CCN(Cc2nc(-c3ccc(OC)cc3)oc2C)CC1	i	·	·
Cc1nnc2sc(-c3cccc(NC(=O)C(C)(C)C)c3)nn12	i	·	·
CC(OC(=O)/C=C/c1cccc2cccnc12)C(=O)Nc1ccccc1 (stereo not given)	i	·	·
CC(c1ccc(-c2cc(N)ncn2)cc1)N1CCCCC1 (stereo not given)	?	12	-2%
Cn1ccnc1CN1C[C@@H]2C[C@H]1C(=O)N(CC1CC1)c1ccccc1O2	i	17	·
O=C1NC2(CCCN(Cc3ccsc3)C2)COc2ccccc21 (stereo not given)	?	20	·
CCCCN(C)C(=O)c1c(C)sc2ccn(CCC)c(=O)c12	?	-7	-24%
Cc1cnc(Nc2cccc(CN3CCOCC3)c2)nc1Nc1cccc(S(=O)(=O)NC(C)(C)C)c1	·	-9	3%
O=C1N(Cc2ccccn2)C[C@H]2CN(Cc3ccc(C(F)(F)F)cc3)CCN12	i	-14	·
Cc1cccc(Cc2c(C)nc3c(-c4ccccc4)c(C)[nH]n3c2=O)c1	?	-34*	?
COCc1c(C(=O)N[C@@H]2CN(Cc3cccnc3)C[C@H]2CN(C)C)noc1C	i	2	·
C#CCN[C@H]1C[C@@H]2c3[nH]c4ccccc4c3C[C@@H](C(=O)OC)N2[C@H](c2ccc(F)cc2)C1	40µM*	-1	·
COc1cccc(CNC(=O)N[C@@H]2CN(Cc3ccncc3)C[C@H]2CN(C)C)c1	?	25	·
CN1CCC(CC(=O)N2CCC3(CC2)CC(CCOc2ccc(F)cc2)CCO3)CC1 (stereo not given)	·	4	·
Cc1ccc(NC(=O)/C=N/OCC(=O)Nc2c(C(C)C)cccc2C(C)C)cc1	i	·	·
Cc1[nH]c(C)c(S(=O)(=O)NCCC(=O)NCc2ccccc2Cl)c1C(=O)N1CCCCC1	i	·	·
O=C1C[C@@H](c2ccc(O)cc2)Oc2cc(O)ccc21	·	-35*	?
CCc1noc(-c2ccn3c(CNC(=O)Cc4ccccc4OC)nnc3c2)n1	?	1	·
Cn1nc(C(=O)N2CCN(Cc3cccc4ccccc34)CC2)c2ccccc2c1=O	i	·	·
COc1cccc(-c2ccc3c(N)c(C(=O)Nc4ccccc4C)sc3n2)c1	?	-26*	2%
CCOC(=O)c1cnc(SCC(=O)Nc2cccc(Br)c2)nc1N	i	·	·
O=C(O)c1ccc(CN2CCC[C@H]2c2nc(-c3ccc(-n4ccnc4)nc3)no2)cc1	i	4	·
COCCn1cnc2ccc(OCc3ccc(Cl)cc3)nc2c1=O	i	11	·
CCOC(=O)c1cnc2c(C)cc(C)cc2c1Nc1cccc(C(=O)O)c1	i	-26*	?
SMILES	KDM5B inh	IP6K1 inh	IP6K1 inh cnf
Cc1ccncc1NC(=O)CC1=C2CCCCC2N(Cc2ccc(F)cc2)C1=O (stereo not given)	·	-3	·
COc1ccc(-c2cccc(C(=O)N3CCN([S+](=O)([O-])c4ccc(C)cc4)CC3)c2)nn1	·	-4	·
O=C(c1cnn(Cc2ccccc2Cl)c1)N1CCCN(S(=O)(=O)c2ccc(F)cc2)CC1	i	·	·
CCCCCNC(=O)c1ccc2c(c1)ncn2-c1cccc(C)c1	?	-31*	?
CCCN(CCC)CCNC(=O)c1cc2c(=O)oc3ccc(C)cc3c2s1	?	-25*	-4%
O=C(CSC1=NCCS1)N(Cc1ccc(Cl)cc1)C12CC3CC(CC(C3)C1)C2	i	·	·
Cc1ccc(OCC(=O)N2CCOc3ccc(CN4CCc5ccccc5C4)cc3C2)cc1	i	-7	·
CCCn1ccc2sc(C)c(C(=O)O)c2c1=O	i	0	·
O=C1NC2(CCN(C(=O)c3ccccc3F)C2)N=C1c1ccccn1 (stereo not given)	?	-8	·
